# Source: PubChem BioAssay (NCATS)
# “And” between values parts separate entries of the source, which are not always exact repeats. Identical values can stand only once. Results filed as inconclusive are left out. The source made the active and inactive calls. Unless noted, calls follow the shape of the dose curve; as a rule, active = well fitted curve in the direction sought with a large enough effect; inconclusive = small, poorly fitted or top-dose-only effect, or another doubt; inactive = no such curve, though single readings can be large; an effect the other way counts as inactive or inconclusive.
# Legend:
# [1] = qHTS Assay for Lipid Storage Modulators (AID 1519; calls by dose curve; as to activity change, negative = inhibition: % is scaled to controls: 0 for no effect and ±100 for the full control effect); conditions: Drosophila S3 cells, BODIPY lipid droplet/cell ratio, laser cytometry, cells loaded with oleic acid
# Procedure, shortened: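 Cells seeded at 5,000 per well were treated with compounds over a concentration series and loaded with oleic acid (400 uM, as added). Lipid droplet fluorescence (488 nm excitation, 500-530 nm channel) was read by laser-scanning cytometry and normalized to 20 uM Triacsin C.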
# [2] = biological target: alpha-glucosidase (Oryza sativa, rice) (UniProt Q653V4); assay: Counterscreen for Glucocerebrosidase Inhibitors: qHTS Assay for Rice alpha-Glucosidase at pH 5.0 (AID 997); conditions: rice alpha-glucosidase enzyme activity; series mostly up to 76.9 µM;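 also: 0% = full activity with enzyme and -100% = basal without enzyme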
# Procedure, shortened: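 Rice alpha-glucosidase (4 nM final) with 400 uM 4-methylumbelliferyl-alpha-D-glucopyranoside in citrate buffer pH 5.0, 20 min at room temperature, stopped at pH 10; fluorescence 365/440 nm, compounds 0.7 nM–77 uM, AC50 from Hill fits.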
# [3] = Validation of Assay for Modulators of Lamin A Splicing (AID 1459; active = well fitted curve in the direction sought with a large enough effect in the signal ratio; the % refers to the signal ratio;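 also: cells exposed to compound for two days before reading; 0% is about no effect; ratio rise marks activators and ratio drop marks inhibitors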); conditions: Lamin A splicing dual RFP/GFP fluorescence reporter; series mostly up to 9.22 µM
# Procedure, shortened: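 HeLa S3 lamin A-EGFP/DsRed2 stable clone, 600 cells/well, Opti-MEM 2% FBS; compounds by pin tool; 48 hrs, 37 °C/5% CO2; Acumen 488 nm scan, objects 10-100 um; GFP/RFP intensity ratio.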
# [4] = Counterscreen for APE1 Inhibitors: Fluorescent Dye Displacement Validation Assay (AID 1707); conditions: fluorescent dye displacement from DNA; series mostly up to 57.1 µM;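 also: plate controls were ThO with dsDNA and no compound for no effect and ThO without dsDNA for full effect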
# Procedure, shortened: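 ThO 250 nM + dsDNA 50 nM (THF abasic site, 5'-TAMRA), Tris-HCl pH7.5/50mM NaCl/2 mM MgCl2/0.01% Tween-20; compounds pin-transferred; ex 480/em 540 nm endpoint. Neutral = no compound; no-DNA ThO wells = negative control.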
# [5] = qHTS for differential inhibitors of proliferation of Plasmodium falciparum line 7G8 (AID 1815); conditions: Plasmodium falciparum 7G8 proliferation inhibition; series mostly up to 28.7 µM;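 also: parasite growth measured after three days of incubation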; also: potency is read from the fitted curve at half-maximal effect;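 as to activity change, negative = inhibition: plate controls were vehicle wells for no effect and reference inhibitor wells for full effect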
# [6] = qHTS for differential inhibitors of proliferation of Plasmodium falciparum line GB4 (AID 1816); conditions: Potency: Plasmodium falciparum GB4 proliferation inhibition; series mostly up to 28.7 µM;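 also: parasite growth measured after 72 h incubation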; also: potency is read from the fitted curve at half-maximal effect;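 as to activity change, negative = inhibition: 0% = vehicle DMSO and -100% = reference inhibitor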
# [7] = biological target: DNA repair nuclease/redox regulator APEX1 (Homo sapiens) (UniProt P27695); assay: qHTS Validation Assay for Inhibitors of the Human Apurinic/apyrimidinic Endonuclease 1 (APE1) (AID 1705;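 also: TAMRA fluorescence gain over two minutes as APE1 cuts a quenched THF abasic duplex; % is scaled to controls: 0 for no effect and ±100 for the full control effect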); conditions: purified APE1 endonuclease activity, fluorescence, titration; series mostly up to 57.1 µM
# Procedure, shortened: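 qHTS, 1536-well. APE1 + cpd 15 min RT → 50 nM TAMRA/BHQ-2 THF-abasic dsDNA substrate → kinetic fluorescence, 3 reads/60 s; delta(read3−read1) = reaction progress. No-enzyme buffer = negative control.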
# [8] = biological target: Endonuclease 4 (Escherichia coli (strain K12)) (UniProt P0A6C1); assay: Counterscreen for APE1 Inhibitors: qHTS Validation Assay for Inhibitors of Endonuclease IV (AID 1708); also: % is scaled to controls: 0 for no effect and ±100 for the full control effect; conditions: E. coli endonuclease IV, DNA cleavage fluorescence; series mostly up to 57.1 µM
# Procedure, shortened: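 Enzymatic AP-site incision assay using a double-stranded THF substrate labelled with TAMRA and BHQ-2; released fluorescence signals activity. Enzyme 2 nM, substrate 50 nM, 15 min compound preincubation.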
# [9] = Cell Viability - LYMP1-002 - Assay at 24 hr (AID 993); conditions: LYMP1-002 lymphoblastoid cells viability; series mostly up to 92.2 µM; also: potency is read from the fitted curve at half-maximal effect
# Procedure, shortened: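 qHTS, LYMP1-002 lymphoblastoid, 24 h cpd, 37 C, CellTiter-Glo ATP luminescence; AC50 via Hill eq.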
# [10] = Cell Viability - LYMP1-002 - Assay at 40 hr (AID 994); conditions: LYMP1-002 lymphoblastoid cell viability; series mostly up to 92.2 µM; also: potency is read from the fitted curve at half-maximal effect; nearly all actives have a fitted effect of over 60% in size
# Procedure, shortened: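 Viability in the human lymphoblastoid line was measured as intracellular ATP via CellTiter-Glo after 40 hr compound exposure. Tetraoctylammonium bromide served as positive control.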
# [11] = measured here: cell count channel max response
# [12] = measured here: lipid channel max response
# DNA repair nuclease/redox regulator APEX1 (Homo sapiens), sequence (P27695 whole entry, looked up): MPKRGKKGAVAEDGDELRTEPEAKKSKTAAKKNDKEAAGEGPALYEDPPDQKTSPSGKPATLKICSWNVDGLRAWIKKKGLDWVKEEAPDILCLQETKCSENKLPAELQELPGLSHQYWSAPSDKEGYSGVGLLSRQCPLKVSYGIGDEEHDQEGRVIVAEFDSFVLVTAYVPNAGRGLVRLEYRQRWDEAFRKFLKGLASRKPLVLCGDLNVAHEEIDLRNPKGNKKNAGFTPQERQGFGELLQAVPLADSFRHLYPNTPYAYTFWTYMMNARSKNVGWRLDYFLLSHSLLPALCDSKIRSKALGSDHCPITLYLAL
smiles,measurement,setting,value
CCN(CC)CCOc1ccc(/C(=C(\Cl)c2ccccc2)c2ccccc2)cc1,"activity change, negative = inhibition",[1]; at 57.5 µM (top of the series),-1.21% (inactive)
same,max response,[1]; [11],9.36%
same,max response,[1]; [12],11.5%
O=C(O)/C=C(\CC(=O)O)C(=O)O,"activity change, negative = inhibition",[1]; at 57.5 µM (top of the series),3.99% (inactive)
same,max response,[1]; [11],-7.3%
same,max response,[1]; [12],1.94%
CN(C)c1cc2c(Nc3ccc4c(cnn4Cc4ccccc4)c3)ncnc2cn1,outcome,[2],inactive
same,outcome,[3],inactive
same,outcome,[4],inactive
same,Potency,[5],5.01 µM (active)
same,Potency,[6],3.16 µM (active)
OC(CCCN1CCCCC1)(c1ccccc1)c1ccccc1,"activity change, negative = inhibition",[1]; at 25.7 µM (top of the series),-0.646% (inactive)
same,max response,[1]; [11],10.3%
same,max response,[1]; [12],9.61%
O=C1NC(c2cccc([N+](=O)[O-])c2)=CCN1c1ccccc1O,outcome,[2],inactive
same,outcome,[3],inactive
same,outcome,[7],inactive
same,outcome,[4],inactive
same,outcome,[8],inactive
same,Potency,[5],inactive
same,Potency,[6],inactive
Nc1ncnc2nc[nH]c12,"activity change, negative = inhibition",[1]; at 57.5 µM (top of the series),6.5% (inactive)
same,max response,[1]; [11],12.7%
same,max response,[1]; [12],22.5%
NC(N)=NCCCCN=C(N)N,outcome,[2],inactive
same,outcome,[3],inactive
same,"activity change, negative = inhibition",[1]; at 25.7 µM (top of the series),-0.421% (inactive)
same,"activity change, negative = inhibition",[1]; at 57.5 µM (top of the series),-1.91% (inactive) and 4.1% (inactive) and 0.28% (inactive)
same,outcome,[7],inactive
same,outcome,[4],inactive
same,outcome,[8],inactive
same,Potency,[5],inactive
same,Potency,[6],inactive
Brc1ccc([C@H]2CN3CCSC3=N2)cc1,outcome,[2],inactive
same,outcome,[3],inactive
same,"activity change, negative = inhibition",[1]; at 57.5 µM (top of the series),0.192% (inactive)
same,max response,[1]; [11],-9.46%
same,max response,[1]; [12],-7.25%
same,outcome,[7],inactive
same,outcome,[4],inactive
same,outcome,[8],inactive
same,Potency,[5],11.2 µM (active)
same,Potency,[6],12.6 µM (active)
Nc1c2ccccc2nc2ccccc12,Potency,[9],20 µM (active)
same,Potency,[10],12.6 µM (active)
same,"activity change, negative = inhibition",[1]; at 57.5 µM (top of the series),-13.1% (inactive)
same,max response,[1]; [11],-6.77%
same,max response,[1]; [12],-18.9%
CCOC(=O)NNc1nncc2ccccc12,"activity change, negative = inhibition",[1]; at 25.7 µM (top of the series),0.543% (inactive)
same,max response,[1]; [11],-3.66%
same,max response,[1]; [12],-3.48%
CN(C(=O)C(Cl)Cl)c1ccc(OC(=O)c2ccco2)cc1,"activity change, negative = inhibition",[1]; at 25.7 µM (top of the series),-19.5% (inactive)
same,max response,[1]; [11],-11.9%
same,max response,[1]; [12],-28.6%
COc1ccccc1N1CCN(CCN2C(=O)CC3(CCCC3)CC2=O)CC1,outcome,[2],inactive
same,outcome,[3],inactive
same,outcome,[7],inactive
same,outcome,[4],inactive
same,outcome,[8],inactive
same,Potency,[6],inactive
Cn1cnc2c(NCc3ccccc3)nc(NCCO)nc21,outcome,[2],inactive
same,outcome,[3],inactive
same,"activity change, negative = inhibition",[1]; at 57.5 µM (top of the series),-0.56% (inactive)
same,max response,[1]; [11],-34.4%
same,max response,[1]; [12],-34.7%
same,outcome,[7],inactive
same,outcome,[4],inactive
same,outcome,[8],inactive
same,Potency,[5],inactive
Cc1ncc(CO)c(CO)c1O,"activity change, negative = inhibition",[1]; at 25.7 µM (top of the series),-0.151% (inactive)
same,max response,[1]; [11],0.978%
same,max response,[1]; [12],-0.91%
NCC(=O)O,"activity change, negative = inhibition",[1]; at 57.5 µM (top of the series),-2.71% (inactive)
same,max response,[1]; [11],5.73%
same,max response,[1]; [12],4.04%
C[N+](C)(C)CCO,outcome,[2],inactive
same,outcome,[3],inactive
same,outcome,[7],inactive
same,outcome,[4],inactive
same,Potency,[5],inactive
same,Potency,[6],inactive
Cc1ccc2c(Cl)cc(Cl)c(O)c2n1,"activity change, negative = inhibition",[1]; at 57.5 µM (top of the series),4.67% (inactive)
same,max response,[1]; [11],-3.23%
same,max response,[1]; [12],2.66%
O=C(CCCCC(=O)Nc1c(I)cc(I)c(C(=O)O)c1I)Nc1c(I)cc(I)c(C(=O)O)c1I,"activity change, negative = inhibition",[1]; at 25.7 µM (top of the series),-0.504% (inactive)
same,max response,[1]; [11],-3.67%
same,max response,[1]; [12],-4.34%
COc1cccc2c1[C@@H]1CN(CCCCn3c(=O)[nH]c4c(sc5ncc(-c6ccccc6)nc54)c3=O)C[C@@H]1CO2,outcome,[3],inactive
same,"activity change, negative = inhibition",[1]; at 57.5 µM (top of the series),0.568% (inactive)
same,max response,[1]; [11],7.98%
same,max response,[1]; [12],9.55%
same,outcome,[7],inactive
same,outcome,[4],inactive
same,Potency,[5],11.2 µM (active)
COC(=O)c1c(Cl)c(Cl)c(C(=O)OC)c(Cl)c1Cl,"activity change, negative = inhibition",[1]; at 57.5 µM (top of the series),5.84% (inactive)
same,max response,[1]; [11],15.4%
same,max response,[1]; [12],24.6%
C1N2CN3CN1CN(C2)C3,"activity change, negative = inhibition",[1]; at 57.5 µM (top of the series),4.78% (inactive)
same,max response,[1]; [11],-0.0775%
same,max response,[1]; [12],6.42%
O=[N+]([O-])c1ccc(-c2nc(-c3ccc(F)cc3)c(-c3ccncc3)[nH]2)cc1,outcome,[2],inactive
same,Potency,[5],4.47 µM (active)
same,Potency,[6],3.98 µM (active)
CC(C)N(CCC(=O)c1ccc2ccccc2c1)Cc1ccccc1,outcome,[2],inactive
same,outcome,[4],inactive
C[C@]12CCC(=O)C=C1CC[C@@H]1[C@@H]2[C@@H](O)C[C@@]2(C)[C@H]1CC[C@]2(O)C(=O)COC(=O)CCC(=O)O,outcome,[4],inactive
same,Potency,[6],inactive
